Rows were chosen to be rich in hits. Some 9.2% of all compounds tested hit in one or more screens of this group.
ELG1 genotox – induces genotoxicity in HEK293T cells with luciferase-tagged ELG1; Potency, µM (doses to about 46 µM), for the others: at the top dose activity change, positive = activation, most hits filed as activators; 1.3% of 330,000 active; HEK293T ELG1-luciferase reporter, luminescence, 16 h; also: % of control where 0% means no effect; nearly all actives have a fitted effect of over 60% in size
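Step 1: seed 2,000 HEK293T ELG1-luciferase cells per well. Step 2: add compound or DMSO, incubate 16 hr at 37 °C. Step 3: ONE-Glo, 30 min at room temperature, read luminescence.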
FLuc modulator – counter-screen for miR-21 project: firefly luciferase inhibitors or activators; 6.9% of 360,000 active; P08659; AID 588342; Potency, µM (highest dose often 57.5 µM), inactives show at the top dose activity change, negative = inhibition, actives largely listed as inhibitors; purified FLuc, Km substrates, luminescence inhibition;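 also: plate controls were vehicle for no effect and reference inhibitor for full effect; nearly all actives have a fitted effect of over 55% in size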
Target sequence (P08659 whole entry, looked up): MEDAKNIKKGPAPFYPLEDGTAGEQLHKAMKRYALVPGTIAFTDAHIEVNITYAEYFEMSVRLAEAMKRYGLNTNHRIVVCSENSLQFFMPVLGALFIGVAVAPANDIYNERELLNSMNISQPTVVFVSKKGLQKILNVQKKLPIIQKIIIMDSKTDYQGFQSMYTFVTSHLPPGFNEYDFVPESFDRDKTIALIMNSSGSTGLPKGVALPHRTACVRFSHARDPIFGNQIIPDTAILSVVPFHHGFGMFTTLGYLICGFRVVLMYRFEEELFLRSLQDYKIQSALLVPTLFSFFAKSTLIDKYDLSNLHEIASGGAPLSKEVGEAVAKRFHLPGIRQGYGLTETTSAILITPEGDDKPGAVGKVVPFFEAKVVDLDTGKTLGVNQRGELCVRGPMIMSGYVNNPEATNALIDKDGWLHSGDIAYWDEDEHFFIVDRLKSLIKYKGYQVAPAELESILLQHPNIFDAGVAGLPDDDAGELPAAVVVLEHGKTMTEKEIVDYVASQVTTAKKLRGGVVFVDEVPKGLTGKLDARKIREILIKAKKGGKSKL
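Purified P. pyralis luciferase (10nM final) with 10uM D-luciferin and 10uM ATP (Km levels) in 50mM Tris acetate pH 7.5, 10mM Mg acetate, 0.01% Tween-20, 0.05% BSA; qHTS 6-point titration, ~60 µM downward; luminescence read.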
ELG1 repair inh – inhibitors of ELG1-dependent DNA repair in HEK293T cells. HEK293T ELG1-luciferase reporter, luminescence, 16 h; DNA damage induced by 5-fluorouridine. Potency, µM (titrated, usually from 46.1 µM), for the others: top-dose activity change, negative = inhibition, hits mostly inhibitors. 2.3% of 330,000 active. AID 504467; also: % is scaled to controls: 0 for no effect and ±100 for the full control effect; nearly all actives have a fitted effect of over 55% in size
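Luminescence from the luciferase reporter, measured 30 min after ONE-Glo reagent at room temperature, was the read-out. Beforehand, 2,000 cells per well were exposed for 16 hr at 37 °C to 5-fluorouridine together with compound or vehicle.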
NPC1 promoter act – NPC1 promoter activation. Huh7 NPC1 promoter luciferase reporter, 24 h. Potency, µM (top dose mostly 9.22 µM), without a hit: at the top dose activation, hits mostly activators. 2.4% of 320,000 active. AID 485313; also: % of control where 0% means no effect; nearly all actives have a fitted effect of over 60% in size
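Huh7 reporter cells (NPC1 promoter driving luciferase) are dosed with compound for 24 h at 37 °C, 5% CO2; luciferase detection reagent is then added and luminescence measured after 10 min at ambient temperature.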
SMN2 splice enh – SMN2 splice variant enhancement; HEK293 SMN2-luciferase splicing reporter, luminescence, 30-36 h; Potency, µM (doses to about 46.1 µM), inactives show at the highest dose activity change, positive = activation, most hits filed as activators; 2.8% of 210,000 active; also: % of control where 0% means no effect; nearly all actives have a fitted effect of over 55% in size
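qHTS luciferase splicing reporter: luminescence rises when SMN2 exon 7 is included in transfected HEK293 cells. Compound exposure lasted 30-36 h at 37C, with 4.5 mM final sodium butyrate as control, followed by a ONE-Glo read.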
Rab9 promoter act – activators of Rab9 promoter; Huh7 Rab9 promoter-luciferase reporter, luminescence, 24 h; Potency, µM (top dose mostly 9.22 µM), inactives show at the highest dose activation, negative = inhibition, usual class: activators; 2.8% of 320,000 active; AID 485297; also: % of control where 0% means no effect; nearly all actives have a fitted effect of over 60% in size
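Steps: seed 1500 Huh7 Rab9-luc cells per well, rest 2 h at 37 °C; add compound in DMSO; incubate 24 h; add luciferase reagent, 10 min ambient; read luminescence.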
Starred values were filed as active, the others as inactive; u = inconclusive; x = no result shown; [ ] = remark or other dose. Calls follow the shape of the dose curve; as a rule, active = well fitted curve in the direction sought with a large enough effect; inconclusive = small, poorly fitted or top-dose-only effect, or another doubt; inactive = no such curve, though single readings can be large; an effect the other way counts as inactive or inconclusive. Potency is read from the fitted curve at half-maximal effect.

SMILES | ELG1 genotox | FLuc modulator | ELG1 repair inh | NPC1 promoter act | SMN2 splice enh | Rab9 promoter act
COc1cc([N+](=O)[O-])ccc1N=Nc1c(N)[nH]n(-c2ccccc2)c1=O | 1% | u | 4% | 11% | 27% | u
O=c1c2cc(NC(=S)NCc3cccnc3)ccc2nc2n1CCCCC2 | 13% | u | 4% | 13% | -16% | 29%
Cc1nn(Cc2ccc(F)cc2)c(C)c1NC(=O)c1noc2c1CCCCC2 | -19% | 1% | 18µM* | -4% | -39% | -3%
COc1ccccc1Cc1nc2ccccc2nc1SCC(=O)N(C)c1ccc(F)cc1 | x | -9% | x | x | x | x
O=C(COc1ccc2c(c1)OCO2)Nc1nncs1 | u | 9.5µM* | u | 14% | x | 26%
CCN(CC)C(=O)CSc1nc(C)cc(C)n1 | 1% | 1% | 8% | -5% | x | -1%
Cn1c(=O)c(C(=O)NNC(=O)c2ccc(Br)cc2)c(O)c2ccccc21 | -8% | 3% | u | -4% | x | -4%
Fc1ccc(C2=Nc3cccc4cccc(c34)N2)cc1 | 1% | 15µM* | -4% | 16% | -14% | u
CCN(CC)S(=O)(=O)c1ccc(NC(=O)c2ccc3c(=O)n4c(nc3c2)CCCCC4)cc1 | x | 2% | x | x | -65% | x
O=S(=O)(c1cccc2cccc(Cl)c12)N1CCCC1 | -5% | 3% | 12% | -4% | -27% | -10%
CCc1ccc(C(=O)/C=C/c2ccc([N+](=O)[O-])o2)cc1 | u | 11µM* | u | -11% | -92% | -29%
O=C(NC1CC(=O)N(c2ccc(Cl)cc2)C1)c1ccc(S(=O)(=O)N2CCCC2)cc1 (stereo not given) | x | 9% | x | x | x | x
Oc1ccc(NC(=S)N=Nc2c(O)[nH]c3ccc(Br)cc23)cc1 | -5% | -8% | 16µM* | -2% | -1% | -1%
Oc1c(Br)cc(C2N=C(c3ccccc3)NO2)cc1Br (stereo not given) | 19% | 17µM* | u | 18% | -20% | 8%
Cc1cccc(Cn2cc(C(=O)c3ccccc3)c(=O)c3cc4c(cc32)OCO4)c1 | x | -3% | x | x | 7% | x
O=C(COC(=O)c1c(F)cccc1F)Nc1ccc(N2CCCCC2)cc1 | 4% | x | 22% | x | x | x
COc1ccc(C/C(N)=N/OC(=O)c2cccs2)cc1 | 2% | -13% | 0% | 10% | x | 1%
O=C(CSc1nnc(SCc2ccc(Cl)cc2)s1)N1CCOCC1 | 0% | 15µM* | -18% | -15% | -6% | 0%
COC(=O)c1ccc2nc(Nc3nc4ccc(F)cc4s3)sc2c1 | u | 4.8µM* | u | -19% | -93% | -21%
COC(=O)c1ccc2nc(NC(=O)C3CCCCC3)sc2c1 | u | u | u | 0.89µM* | x | 0.32µM*
C/C(=N\Nc1nncc2ccccc12)c1ccc(O)cc1 | 28% | 0.95µM* | u | 1.3µM* | x | 0.71µM*
C[C@@H]1CC2(OC3C[C@@]4(C)C5=CC[C@H]6C(C)(C)C(O[C@@H]7OC[C@@H](O)[C@H](O)[C@H]7O)CC[C@@]67C[C@@]57CC[C@]4(C)C31)OC(O)C1(C)OC21 (stereo not given in full) | x | x | x | x | 2% | x
Clc1ccc2c(c1)-n1cc(-c3ccccc3)nc1CO2 | x | 21µM* | x | x | u | x
COc1ccc(CCNC(=O)c2cc3c(C)nccc3[nH]c2=O)cc1OC | -12% | -1% | u | -6% | x | 1%
O=C(Nc1ccncc1)c1ccc(F)cc1 | 2% | 4% | -9% | 1% | -13% | 0%
SMILES | ELG1 genotox | FLuc modulator | ELG1 repair inh | NPC1 promoter act | SMN2 splice enh | Rab9 promoter act
COc1cc(CNc2ccc(N3CCOCC3)cc2)cc(Br)c1OC | -5% | -8% | u | -6% | -10% | 2%
O=C(NCc1ccccc1Cl)C1CCN(S(=O)(=O)c2cccs2)CC1 | 1% | 2% | 3% | -1% | x | 0%
CN(c1ccccc1C(=O)Nc1ccc2c(c1)OCCO2)S(C)(=O)=O | 1% | 2% | 4% | -1% | -9% | 10%
CC(C)Cn1c(N)c(C(=O)COC(=O)/C=C/c2cccs2)c(=O)n(C)c1=O | -11% | 1% | 9.2µM* | -10% | x | -20%
CCN(CC)CCOC(=O)c1cccc2c1-c1ccccc1C2O (stereo not given) | 0% | 0% | -4% | -1% | x | -4%
CS(=O)(=O)Nc1ccc(C(=O)Nc2ccc3c(c2)OCO3)cc1 | u | u | u | 27% | 11% | u
O=C(N/N=C/c1cccc(O)c1)c1ccc2c(c1)OCCO2 | u | 1.7µM* | u | u | x | -1%
N#Cc1nc(-c2ccccc2Cl)oc1N1CCOCC1 | 13% | -12% | 15% | 1% | -1% | 8%
COc1ccc(/C=C2\Sc3ccc(C(=O)N4CCN(Cc5ccccc5)CC4)cc3N(C)C2=O)cc1OC | -16% | 0% | 23µM* | -12% | x | -15%
N#Cc1ccc(/C=N/NC(=O)c2cc(-c3cccs3)nc3ccccc23)cc1 | 2% | 6.7µM* | -20% | -16% | 7% | -6%
COc1ccc(/C=C/C(=O)NC(=S)Nc2ccc(S(N)(=O)=O)cc2)cc1 | 0% | 2% | -1% | -1% | x | -1%
O=C(Oc1ccc(-c2ccccc2)cc1)C1C2CCCCC21 (stereo not given) | 17% | 4.8µM* | -1% | -4% | 5% | -5%
O=C(c1cc(-c2cccs2)on1)N1CCN(c2ccc(F)cc2)CC1 | -7% | 24µM* | -14% | 3% | -53% | 1%
CCOc1ccc(C(=O)Nc2cc(C)ccn2)cc1 | -10% | 1.3µM* | u | 0.71µM* | u | 0.32µM*
O=C(NNc1ccccc1Br)C(O)(c1cccc(C(F)(F)F)c1)c1cccc(C(F)(F)F)c1 | -5% | 3% | u | -4% | -83% | 0%
COC(=O)c1ccc(COc2ccc(C=O)cc2)o1 | 2% | -15% | 16% | 2% | x | -3%
O=C(Nc1ccc(S(=O)(=O)N2CCCCC2)cc1)c1ccc(Cl)nc1 | -8% | x | u | x | x | x
COc1ccc(NS(=O)(=O)c2ccc3nc(COc4ccc(C#N)cc4)[nH]c3c2)cc1 | -2% | -5% | u | -2% | -12% | -1%
COc1ccc(/C(C)=N/NS(=O)(=O)c2ccccc2)c(OC)c1 | -6% | -4% | 12% | -3% | -3% | -3%
COc1ccc(C2CC(c3ccc4ccccc4c3)=NN2C(=O)COC(=O)C2CCC(=O)N2)cc1 (stereo not given) | u | 24µM* | u | 1.6µM* | 14µM* | 1.1µM*
O=C(NCC1CCCO1)c1ccc(S(=O)(=O)N2CCC(c3nc4ccc(Cl)cc4[nH]3)CC2)cc1 (stereo not given) | -8% | 0% | 13µM* | -1% | -43% | 2%
